Active and inactive are the calls of the source.
Experiments:
[1] = small molecules captured by biotinylated probe aFSTL3 – biochemical, small-molecule microarray, fluorescence 635/667, stem cell growth factor project, primary screen (AID 1064); settings: higher = more signal;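 note: measures binding of the biotinylated anti-FSTL3 antibody to printed compounds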
[2] = binders from COS7 lysate, DM2A8 probe, primary screen, torsin A project, cell lysate, small-molecule microarray, fluorescence 635/667 (AID 1065); settings: higher = more signal, COS7 lysate expressing mutant human TOR1A
[3] = small molecules captured by biotinylated probe aFGF2 – biochemical, small-molecule microarray, fluorescence 635/667, stem cell growth factor project, primary screen (AID 1067); settings: higher = more signal;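 note: measures binding of biotinylated aFGF2 protein to printed compounds on slides; z-score merges feature fluorescence and signal-to-noise across triplicate slides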
[4] = small molecules captured by biotinylated probe aFGF10 – biochemical, small-molecule microarray, fluorescence 635/667, stem cell growth factor project, primary screen (AID 1071); settings: higher = more signal;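 note: score merges 667 nm spot intensity and signal to noise from triplicate slides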
[5] = target: Neurogenic locus notch homolog protein 2 (Homo sapiens) (UniProt Q04721); assay: small molecules binding Notch2 protein – biochemical, small-molecule microarray, 635 nm fluorescence, stem cell growth factors, primary screen (AID 1073); settings: higher = more signal
[6] = target: Pro-neuregulin-1, membrane-bound isoform (Homo sapiens) (UniProt Q02297); assay: small molecules binding neuregulin-1 protein – biochemical, small-molecule microarray, fluorescence 635/667, psychiatric disease protein project, primary screen (AID 1075); settings: NRG1 binding, 635 nm fluorescence, higher = more signal;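 note: score combines 667 nm spot fluorescence with signal to noise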
[7] = system: Neuregulin-1 EGF-like domain; assay: small molecules binding NRG1 EGF domain – biochemical, small-molecule microarray, 635 nm fluorescence, primary screen (AID 1081); settings: higher = more signal;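 note: binding of the protein to compounds printed on small-molecule microarray slides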
[8] = FRG1 expression reporter modulators in myotubes – cell-based, C2C12 myotubes, firefly/Renilla luciferase, luminescence, FRG1 inhibition for FSHD, primary screen (AID 1084); settings: FRG1 promoter luciferase, higher = more signal, called active from +8 up or from −8 down
[9] = small molecules captured by biotinylated probe aFST – biochemical, small-molecule microarray, fluorescence 635/667, stem cell growth factor project, primary screen (AID 1086); settings: higher = more signal;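 note: score merges 667 nm fluorescence with signal-to-noise of each printed compound spot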
[10] = binders of probe aHhip on microarray, primary screen, stem cell growth factor project, biochemical, small-molecule microarray, fluorescence 635/667 (AID 1087); settings: higher = more signal;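 note: score merges spot fluorescence at 667nm with spot signal to noise ratio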

Chain of Neurogenic locus notch homolog protein 2 (Homo sapiens) (Q04721 whole entry, looked up, canonical isoform): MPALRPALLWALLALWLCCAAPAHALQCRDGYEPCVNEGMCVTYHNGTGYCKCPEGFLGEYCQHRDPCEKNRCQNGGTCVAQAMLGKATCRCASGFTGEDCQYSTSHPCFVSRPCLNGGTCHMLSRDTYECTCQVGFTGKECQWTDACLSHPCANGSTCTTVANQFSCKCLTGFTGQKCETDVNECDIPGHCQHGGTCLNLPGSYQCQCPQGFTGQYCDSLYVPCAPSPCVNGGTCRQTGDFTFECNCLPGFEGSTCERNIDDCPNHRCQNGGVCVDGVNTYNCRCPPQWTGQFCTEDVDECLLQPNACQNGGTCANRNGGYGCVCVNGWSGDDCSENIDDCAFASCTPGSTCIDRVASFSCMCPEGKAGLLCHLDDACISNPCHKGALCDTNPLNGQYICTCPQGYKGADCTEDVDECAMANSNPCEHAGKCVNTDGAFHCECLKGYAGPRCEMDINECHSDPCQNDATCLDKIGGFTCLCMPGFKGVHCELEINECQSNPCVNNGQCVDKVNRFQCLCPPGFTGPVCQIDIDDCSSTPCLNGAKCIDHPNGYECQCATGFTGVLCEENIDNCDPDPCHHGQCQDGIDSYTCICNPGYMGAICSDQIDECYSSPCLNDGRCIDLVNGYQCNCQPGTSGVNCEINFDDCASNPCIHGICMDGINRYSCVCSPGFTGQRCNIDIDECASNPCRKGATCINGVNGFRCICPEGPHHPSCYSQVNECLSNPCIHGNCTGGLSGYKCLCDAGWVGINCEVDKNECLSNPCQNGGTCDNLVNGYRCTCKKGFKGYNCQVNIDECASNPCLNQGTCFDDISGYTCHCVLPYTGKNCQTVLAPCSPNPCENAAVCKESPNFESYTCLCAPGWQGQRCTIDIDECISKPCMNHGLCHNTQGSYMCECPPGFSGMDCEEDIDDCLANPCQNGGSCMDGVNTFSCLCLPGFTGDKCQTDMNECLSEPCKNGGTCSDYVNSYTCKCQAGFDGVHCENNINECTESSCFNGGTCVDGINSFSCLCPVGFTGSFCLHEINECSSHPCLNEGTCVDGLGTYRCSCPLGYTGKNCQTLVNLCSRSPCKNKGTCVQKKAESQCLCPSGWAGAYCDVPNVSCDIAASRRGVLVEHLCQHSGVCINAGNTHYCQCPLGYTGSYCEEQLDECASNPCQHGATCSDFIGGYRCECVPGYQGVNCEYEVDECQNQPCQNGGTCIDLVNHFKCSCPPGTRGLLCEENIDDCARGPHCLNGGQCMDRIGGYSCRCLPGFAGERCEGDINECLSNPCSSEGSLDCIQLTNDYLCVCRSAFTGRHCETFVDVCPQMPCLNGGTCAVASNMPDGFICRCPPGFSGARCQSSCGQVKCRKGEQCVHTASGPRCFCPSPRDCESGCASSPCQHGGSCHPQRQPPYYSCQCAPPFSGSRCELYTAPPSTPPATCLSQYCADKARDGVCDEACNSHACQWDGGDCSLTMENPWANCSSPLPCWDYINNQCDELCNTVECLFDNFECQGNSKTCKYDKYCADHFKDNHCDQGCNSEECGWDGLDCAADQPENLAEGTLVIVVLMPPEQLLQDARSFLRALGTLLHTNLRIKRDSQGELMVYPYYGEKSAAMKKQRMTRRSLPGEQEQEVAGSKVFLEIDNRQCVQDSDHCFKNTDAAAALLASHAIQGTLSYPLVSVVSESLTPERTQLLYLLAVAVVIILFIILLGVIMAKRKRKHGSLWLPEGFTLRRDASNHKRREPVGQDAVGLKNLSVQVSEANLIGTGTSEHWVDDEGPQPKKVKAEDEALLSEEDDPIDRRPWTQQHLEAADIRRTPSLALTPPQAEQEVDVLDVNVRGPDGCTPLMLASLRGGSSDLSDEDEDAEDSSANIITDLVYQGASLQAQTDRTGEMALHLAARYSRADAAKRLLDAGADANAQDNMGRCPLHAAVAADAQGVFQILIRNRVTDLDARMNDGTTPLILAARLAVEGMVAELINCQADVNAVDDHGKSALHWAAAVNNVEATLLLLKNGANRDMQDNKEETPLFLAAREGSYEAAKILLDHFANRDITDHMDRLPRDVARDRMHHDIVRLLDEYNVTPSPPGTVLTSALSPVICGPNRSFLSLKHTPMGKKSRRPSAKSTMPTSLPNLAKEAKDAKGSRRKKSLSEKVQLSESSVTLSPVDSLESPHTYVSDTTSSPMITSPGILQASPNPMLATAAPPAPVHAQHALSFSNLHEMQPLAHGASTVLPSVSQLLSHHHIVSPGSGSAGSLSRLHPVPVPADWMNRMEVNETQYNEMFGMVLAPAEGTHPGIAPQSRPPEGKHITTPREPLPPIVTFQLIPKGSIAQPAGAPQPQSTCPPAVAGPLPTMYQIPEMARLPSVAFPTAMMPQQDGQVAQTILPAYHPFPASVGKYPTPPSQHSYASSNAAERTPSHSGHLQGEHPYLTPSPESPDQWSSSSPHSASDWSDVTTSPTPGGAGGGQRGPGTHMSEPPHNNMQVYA
Chain of Pro-neuregulin-1, membrane-bound isoform (Homo sapiens) (Q02297 whole entry, looked up, the tested form may be a part, canonical isoform): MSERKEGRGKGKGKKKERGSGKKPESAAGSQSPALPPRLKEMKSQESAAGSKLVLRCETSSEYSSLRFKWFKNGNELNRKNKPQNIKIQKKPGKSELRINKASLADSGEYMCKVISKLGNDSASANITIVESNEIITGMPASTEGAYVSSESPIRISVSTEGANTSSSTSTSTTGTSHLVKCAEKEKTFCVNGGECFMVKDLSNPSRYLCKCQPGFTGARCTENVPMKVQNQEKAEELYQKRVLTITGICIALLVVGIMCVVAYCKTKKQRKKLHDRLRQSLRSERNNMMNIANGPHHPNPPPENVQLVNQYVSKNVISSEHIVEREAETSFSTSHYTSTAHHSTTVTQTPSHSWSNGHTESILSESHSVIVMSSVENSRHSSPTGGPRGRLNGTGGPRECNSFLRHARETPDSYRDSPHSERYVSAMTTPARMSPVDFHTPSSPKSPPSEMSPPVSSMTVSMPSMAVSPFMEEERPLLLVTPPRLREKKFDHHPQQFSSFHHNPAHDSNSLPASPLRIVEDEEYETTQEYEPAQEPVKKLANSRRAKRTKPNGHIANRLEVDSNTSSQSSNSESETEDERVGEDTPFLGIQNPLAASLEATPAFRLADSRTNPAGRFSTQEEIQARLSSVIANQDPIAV

**Q.** For `O=C1NC(=O)C2C1C=CC(C(O)c1cc(C(F)(F)F)cc(C(F)(F)F)c1)N2Nc1ccccn1` (stereo not given), which composite z-score [1] is on record?
**A.** -0.119

**Q.** What about the composite z-score [2] of the same compound?
**A.** 0.134

**Q.** What about the composite z-score [3] of the same compound?
**A.** -0.0524

**Q.** What about the composite z-score [4] of the same compound?
**A.** 0.121

**Q.** What about the composite z-score [5] of the same compound?
**A.** 0.312

**Q.** And the composite z-score [6]?
**A.** 0.969

**Q.** What about the composite z-score [7] of the same compound?
**A.** 1.03

**Q.** What about the z-score [8] of the same compound?
**A.** 0.589 (inactive)

**Q.** What about the composite z-score [9] of the same compound?
**A.** 0.138

**Q.** And the composite z-score [10]?
**A.** -0.0726

**Q.** What does the source list for `CCOC(=O)C[C@H]1[C@H](OC(=O)c2cc3ccccc3oc2=O)[C@@H](NC(=O)c2ccccc2)c2cc(OCCCO)ccc2N1C(=O)c1ccc2ccccc2n1`?
**A.** composite z-score [1]: -0.408; composite z-score [2]: -0.373; composite z-score [3]: -0.0878; composite z-score [4]: 0.8; composite z-score [5]: 0.889; composite z-score [6]: 0.0325; composite z-score [7]: 1.18; z-score [8]: -0.757 (inactive); composite z-score [9]: 0.312; composite z-score [10]: -0.0346

**Q.** What does the source list for `[N-]=[N+]=NCc1ccccc1C[C@]1(C(N)=O)COC(c2ccc(OCCCO)cc2)=N1`?
**A.** composite z-score [1]: 0.293; composite z-score [2]: 2.02; composite z-score [3]: -0.0805; composite z-score [4]: -0.101; composite z-score [5]: 0.63; composite z-score [6]: 1.59; composite z-score [7]: 1.03; z-score [8]: -1.41 (inactive); composite z-score [9]: 0.847; composite z-score [10]: 0.154

**Q.** Which results are given for `Cc1ccc(N2C(=O)c3ccccc3[C@@H](C(=O)NC3CC3)[C@@H]2c2ccc(CO)cc2)nc1`?
**A.** composite z-score [1]: 1.17; composite z-score [2]: -0.78; composite z-score [3]: -0.149; composite z-score [4]: -1.26; composite z-score [5]: -1.63; composite z-score [6]: -1.14; composite z-score [7]: 0.058; z-score [8]: 0.554 (inactive); composite z-score [9]: -0.479; composite z-score [10]: -0.134

**Q.** With `C=C(C)[C@@H]1CC=C(C(O)C2C=CC3C(=O)N(c4ccccc4)C(=O)C3N2Nc2ccccc2)CC1` (stereo not given in full) as the compound, how does the composite z-score [1] read?
**A.** 1.08

**Q.** What about the composite z-score [2] of the same compound?
**A.** 0.881

**Q.** What about the composite z-score [3] of the same compound?
**A.** 0.364

**Q.** What about the composite z-score [4] of the same compound?
**A.** 0.929

**Q.** And the composite z-score [5]?
**A.** 1.26

**Q.** And the composite z-score [6]?
**A.** 1.57

**Q.** And the composite z-score [7]?
**A.** 1.28

**Q.** What about the z-score [8] of the same compound?
**A.** -0.441 (inactive)

**Q.** And the composite z-score [9]?
**A.** 1.54

**Q.** And the composite z-score [10]?
**A.** 1.07

**Q.** What does the source list for `O=C1C[C@]2(c3ccc([N+](=O)[O-])cc3)C(=O)N(CC(F)(F)F)c3cc(CO)ccc3[C@H]2N1C1CCCCC1`?
**A.** composite z-score [1]: 0.342; composite z-score [2]: -0.819; composite z-score [3]: -0.148; composite z-score [4]: -0.91; composite z-score [5]: -0.488; composite z-score [6]: -0.722; composite z-score [7]: -1.5; z-score [8]: 0.0655 (inactive); composite z-score [9]: -0.167; composite z-score [10]: -0.226

**Q.** With `C=C(CCCC)/C(=C/C[C@H](OC(=O)c1ccncc1)c1ccccc1OCCO)c1cnc2ccccc2c1` as the compound, how does the composite z-score [1] read?
**A.** -0.345

**Q.** And the composite z-score [2]?
**A.** 1.04

**Q.** What about the composite z-score [3] of the same compound?
**A.** -0.0544

**Q.** And the composite z-score [4]?
**A.** 0.706

**Q.** What about the composite z-score [5] of the same compound?
**A.** 0.965

**Q.** What about the composite z-score [6] of the same compound?
**A.** 0.424

**Q.** What about the composite z-score [7] of the same compound?
**A.** 1.05

**Q.** And the z-score [8]?
**A.** -0.756 (inactive)

**Q.** What about the composite z-score [9] of the same compound?
**A.** 0.228

**Q.** What about the composite z-score [10] of the same compound?
**A.** 0.126

**Q.** For `CC(C)=CCN[C@H](CO)c1ccccc1`, which composite z-score [1] is on record?
**A.** -0.122

**Q.** And the composite z-score [2]?
**A.** -0.428

**Q.** What about the composite z-score [3] of the same compound?
**A.** -0.0732

**Q.** And the composite z-score [4]?
**A.** 0.897

**Q.** What about the composite z-score [5] of the same compound?
**A.** 0.794

**Q.** What about the composite z-score [6] of the same compound?
**A.** -0.419

**Q.** And the composite z-score [7]?
**A.** 0.249

**Q.** What about the z-score [8] of the same compound?
**A.** 1.07 (inactive)

**Q.** What about the composite z-score [9] of the same compound?
**A.** -0.0489

**Q.** What about the composite z-score [10] of the same compound?
**A.** 0.0129

**Q.** Which composite z-score [1] does the source give for `COCCOC(=O)N1C(=O)[C@@]2(c3cc(C#CC4(O)CCCCCC4)ccc31)[C@H](c1ccccc1OCCO)N1[C@H](c3ccccc3)[C@H](c3ccccc3)OC(=O)[C@H]1[C@@H]2C(=O)N1CCN(c2ncccn2)CC1` here?
**A.** -0.383

**Q.** What about the composite z-score [2] of the same compound?
**A.** 0.604

**Q.** What about the composite z-score [3] of the same compound?
**A.** -0.0425

**Q.** And the composite z-score [4]?
**A.** 0.801

**Q.** What about the composite z-score [5] of the same compound?
**A.** 1.08

**Q.** And the composite z-score [6]?
**A.** 1.15

**Q.** What about the composite z-score [7] of the same compound?
**A.** 1.26

**Q.** And the z-score [8]?
**A.** -0.422 (inactive)

**Q.** And the composite z-score [9]?
**A.** 0.484

**Q.** What about the composite z-score [10] of the same compound?
**A.** -0.134

**Q.** Which composite z-score [1] does the source give for `COCCOC(=O)N1C(=O)[C@@]2(c3cc(C#CCNC(N)=O)ccc31)[C@H](C(=O)Nc1nc3ccccc3s1)[C@H]1C(=O)O[C@H](c3ccccc3)[C@H](c3ccccc3)N1[C@@H]2c1ccc(OCCO)cc1` here?
**A.** 1.02

**Q.** What about the composite z-score [2] of the same compound?
**A.** 0.103

**Q.** And the composite z-score [3]?
**A.** 0.0346

**Q.** And the composite z-score [4]?
**A.** 1.05

**Q.** And the composite z-score [5]?
**A.** 0.486

**Q.** And the composite z-score [6]?
**A.** 0.357

**Q.** And the composite z-score [7]?
**A.** 0.331

**Q.** And the z-score [8]?
**A.** 6.33 (inactive)

**Q.** What about the composite z-score [9] of the same compound?
**A.** 0.84

**Q.** What about the composite z-score [10] of the same compound?
**A.** -0.226

**Q.** For `COCCCNC(=O)[C@@H]1c2ccccc2C(=O)N(Cc2ccccc2Cl)[C@H]1c1ccc(CO)cc1`, which composite z-score [1] is on record?
**A.** 0.189

**Q.** And the composite z-score [2]?
**A.** -0.0402

**Q.** What about the composite z-score [3] of the same compound?
**A.** -0.117

**Q.** What about the composite z-score [4] of the same compound?
**A.** -0.247

**Q.** What about the composite z-score [5] of the same compound?
**A.** 0.161

**Q.** And the composite z-score [6]?
**A.** 0.379

**Q.** And the composite z-score [7]?
**A.** 1.48

**Q.** And the z-score [8]?
**A.** -1.76 (inactive)

**Q.** What about the composite z-score [9] of the same compound?
**A.** 0.465

**Q.** And the composite z-score [10]?
**A.** -0.0237

**Q.** For `C=C(C)[C@@H]1CC=C(C(O)C2C=CC3C(=O)N(C)C(=O)C3N2Nc2ccccc2)CC1` (stereo not given in full), which composite z-score [1] is on record?
**A.** 0.301

**Q.** What about the composite z-score [2] of the same compound?
**A.** 0.122

**Q.** What about the composite z-score [3] of the same compound?
**A.** -0.0216

**Q.** What about the composite z-score [4] of the same compound?
**A.** 0.394

**Q.** And the composite z-score [5]?
**A.** 1.27

**Q.** What about the composite z-score [6] of the same compound?
**A.** 0.624

**Q.** And the composite z-score [7]?
**A.** 0.928

**Q.** What about the z-score [8] of the same compound?
**A.** 0.283 (inactive)

**Q.** What about the composite z-score [9] of the same compound?
**A.** 0.577

**Q.** What about the composite z-score [10] of the same compound?
**A.** 0.176

**Q.** Which composite z-score [1] does the source give for `CN(C)C(=O)[C@]1(Cc2ccccc2N=[N+]=[N-])N=C(c2ccc(OCCCO)cc2)O[C@@H]1c1ccccc1N=[N+]=[N-]` here?
**A.** 0.0009

**Q.** What about the composite z-score [2] of the same compound?
**A.** 0.827

**Q.** And the composite z-score [3]?
**A.** 0.0155

**Q.** What about the composite z-score [4] of the same compound?
**A.** 0.183

**Q.** And the composite z-score [5]?
**A.** 1.47

**Q.** And the composite z-score [6]?
**A.** 1.01

**Q.** What about the composite z-score [7] of the same compound?
**A.** 1.26

**Q.** What about the z-score [8] of the same compound?
**A.** -1.74 (inactive)

**Q.** And the composite z-score [9]?
**A.** 1.15

**Q.** What about the composite z-score [10] of the same compound?
**A.** 0.0373
